Hits are enriched below; roughly 4% of the tested compounds scored in any of these assays.
tim10-1 inh – tim10-1 yeast growth inhibition. inhibition, % at 20 µM. AID 463190. 330,000 compounds, 2.2% hits. S. cerevisiae tim10-1 ts strain growth, BacTiter-Glo, 24 h;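 active = inhibition of at least 40%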;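 also: mutant grown at 25 °C; 0% = DMSO wells with yeast and 100% = wells holding no yeast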
tim23-1 inh – inhibits growth of tim23-1 mutant yeast | S. cerevisiae tim23-1 growth, BacTiter-Glo luminescence, 24 h | inhibition, % at 20 µM | 330,000 compounds, 1.3% hits;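 active = growth inhibition of the mutant yeast at or above 50%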;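 also: temperature-sensitive mutant grown at 25 °C; plate controls were DMSO-treated mutant yeast for no effect and medium wells lacking yeast for full effect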
TIM10 inh – TIM10 yeast growth inhibition | S. cerevisiae TIM10 strain growth, BacTiter-Glo luminescence, 24 h | inhibition, % at 10 µM | 330,000 compounds, 1.4% hits | AID 463195;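 active = inhibition of 40% or more at the single tested concentration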;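 also: wild-type TIM10 isogenic control strain grown at permissive 25 °C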
NALP3 yeast inh – blocks the NALP3 inflammasome reconstituted in yeast; 330,000 compounds, 0.39% hits; inhibition, % at 10 µM; Yeast reconstituted NLRP3/ASC/caspase-1, beta-gal luminescence, 24 h; AID 2825;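 active = inhibition of 50% or more; inactive = inhibition below 50%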;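 also: plate controls were induced DMSO wells for no effect and uninduced yeast grown without galactose for full effect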
NALP1 inh – inhibitors of NALP1 inflammasome in yeast | S. cerevisiae NALP1/ASC/caspase-1 growth, X-gal OD620, 72 h | inhibition, % at 10 µM | 280,000 compounds, 0.61% hits; in the data active = inhibition mostly above about 24%, no sharp cut-off; inactive = mostly below about 32%
tim10-1 conf – confirmation of tim10-1 mutant yeast growth inhibitors; shares compounds with tim10-1 inh; S. cerevisiae tim10-1 ts strain growth, BacTiter-Glo, 24 h; inhibition, % at 20 µM; 7,400 compounds, 56% hits;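 active = inhibition of yeast growth at or above a set limit in either of two repeat tests at 20 µM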;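 also: tim10-1 mutant grown at permissive 25 °C to find synthetic lethal compounds; 0% = DMSO yeast wells and 100% = medium wells without yeast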
TIM10 conf – confirmation of TIM10 yeast growth inhibitors; shares compounds with TIM10 inh; S. cerevisiae tim10 strain growth, BacTiter-Glo luminescence, 24 h; inhibition, % at 10 µM; 4,600 compounds, 63% hits;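 active = inhibition of yeast growth at or above a set limit in either of two replicates at 10 µM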;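 also: this counterscreen used the strain with wild-type TIM10; 0% = yeast with DMSO and 100% = medium wells lacking yeast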
tim23-1 confirm – tim23-1 yeast growth inhibition, confirmed. shares compounds with tim23-1 inh. S. cerevisiae tim23-1 growth, BacTiter-Glo luminescence, 24 h. inhibition, % at 20 µM. 4,400 compounds, 83% hits. AID 463218;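 active = inhibition above about 39% in either of two replicate wells at 20 µM, limit read from the data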;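 also: temperature-sensitive tim23-1 mutant grown at 25 °C; 0% = DMSO wells with yeast and 100% = medium wells without yeast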
Numbers without * were called inactive; . = not tested or not shown.

SMILES	tim10-1 inh	tim23-1 inh	TIM10 inh	NALP3 yeast inh	NALP1 inh	tim10-1 conf	TIM10 conf	tim23-1 confirm
Cc1sc(NC(=O)c2ccco2)c(CN2CCN(c3ccc(F)cc3)CC2)c1C	5	0	6	25	3	.	.	.
Cc1ccc(C)c(N2C(=O)CC(Cc3ccccc3)C2=O)c1 (stereo not given)	8	6	2	11	20	.	.	.
O=C(OC1CCCCC1)c1ccc(NC(=O)c2ccco2)cc1	44*	54*	23	11	8	30	.	70*
CN(C)c1cccc(C(=O)OCC(=O)N(C)c2ccccc2)c1	48*	52*	30	13	19	48*	.	50*
CC(C)NC(=O)c1ccc(-c2ccccc2C(F)(F)F)o1	26	30	18	45	7	.	.	.
O=C(/C=C/c1ccc(F)cc1)N1CCN(c2ncccn2)CC1	-13	-1	-19	-22	-11	.	.	.
Cc1ccc(OCC(=O)N/N=C/c2ccc([N+](=O)[O-])o2)cc1	44*	51*	47*	15	39	47*	50*	-11
Cc1cccc(-n2ncc3c(NC(C)C)ncnc32)c1	-35	28	-10	47	.	.	.	.
CCCN1C(=O)/C(=C/c2nc3ccccc3c(=O)[nH]2)c2ccccc21	51*	52*	42*	11	25	36*	16	55*
Cc1cc(C)c(S(=O)(=O)c2ccccc2)c(OC(=O)c2ccc(Cl)cc2Cl)n1	46*	74*	52*	3	10	42*	-8	76*
CCOC(=O)C1CCN(C2=NC(=O)/C(=C/c3ccc(Cl)cc3)S2)CC1	49*	50*	32	34	10	32*	.	44*
Cc1ccccc1C(=O)NC(=S)N(CCO)Cc1ccccc1	4	12	-6	22	-5	.	.	.
CC(C)Nc1cc(C(F)(F)F)nc(-c2ccccn2)n1	35	-10	-13	2	3	.	.	.
N#CCSc1nc2c(cc1C#N)CCCCCC2	28	28	-23	26	7	.	.	.
Cn1nc(C(F)(F)F)c(C(=O)Nc2ccc(F)cc2F)c1Sc1cccc(C(F)(F)F)c1	39	21	23	16	6	.	.	.
CN(C)CCN(C(=O)c1ccc2ccccc2c1)c1nc2cc3c(cc2s1)OCCO3	16	13	12	-5	25	.	.	.
O=C(O)c1cc(S(=O)(=O)NCC2COc3ccccc3O2)ccc1Cl (stereo not given)	-20	-9	6	7	.	.	.	.
Cc1ccc(N(C)S(=O)(=O)c2cccc(C(=O)Nc3nc4ccccc4[nH]3)c2)cc1	41*	56*	34	12	18	42*	.	53*
CCOC(=O)Cc1csc(NC(=S)NC(=O)CC(C)C)n1	50*	55*	42*	-47	26	47*	39*	56*
N#C/C(=C\c1cccc([N+](=O)[O-])c1)c1ccccn1	56*	63*	39	19	6	72*	.	56*
O=C(N/N=C/c1ccc(Br)cc1)c1ccccc1-n1cccc1	42*	54*	37	9	15	37*	.	51*
CCN(CC)c1ccc(/C=N/N(c2ccccc2)c2ccccc2)c(O)c1	9	7	2	-5	24	.	.	.
O=C(COc1ccccc1Br)c1ccc(O)cc1O	50*	66*	32	22	13	40*	.	58*
N#CCSc1ccc2nc(-c3ccccc3)cn2n1	34	29	9	48	21	.	.	.
O=C(NC1CCCCCCC1)c1ccccc1O	46*	65*	49*	24	19	34*	46*	60*
SMILES	tim10-1 inh	tim23-1 inh	TIM10 inh	NALP3 yeast inh	NALP1 inh	tim10-1 conf	TIM10 conf	tim23-1 confirm
COc1cccc(/C=C2\SC(=S)N(CCCC(=O)N(CCO)c3ccccc3)C2=O)c1	44*	50*	24	17	3	30	.	54*
CSc1nc(NNC=O)cc(Oc2ccc(NC(C)=O)cc2)n1	-19	-4	-10	8	19	.	.	.
CCS(=O)(=O)N1N=C(c2cccc(NS(C)(=O)=O)c2)CC1c1ccc(C)cc1 (stereo not given)	11	10	10	-6	11	.	.	.
CCC(=O)NC(c1cc(Cl)c2cccnc2c1O)C1CC1 (stereo not given)	40*	58*	10	16	.	19	.	58*
C/C(=N\NC(=O)c1ccc(CN2CCc3ccccc3C2)cc1)c1ccccc1O	47*	74*	45*	14	1	29	48*	79*
CC(=O)Oc1ccc(-c2cccc(C(=O)OCC(=O)N(C)c3ccccc3)c2)cc1	46*	50*	21	42	38	34*	.	37
CCOC(=O)c1ccc(NC(=S)NC(=O)C2CCCC2)cc1	48*	58*	41*	27	13	36*	53*	44*
CC(C)=NOc1cc(NC(=O)CCl)cc([N+](=O)[O-])c1	52*	66*	31	16	31	28	.	47*
Clc1cccc(N/N=C(\Cc2nc3ccccc3[nH]2)c2ccccc2)c1	40*	64*	56*	22	26	-12	8	14
CC1=NNC(=O)/C1=C\c1cn(-c2ccccc2)nc1-c1ccc(F)cc1	.	.	.	.	8	.	.	.
CN(C)CCN(C(=O)c1ccc2ccccc2c1)c1nc2ccc(F)cc2s1	28	27	9	1	17	.	.	.
COc1ccc(CNc2ccc3c(c2)ncn3-c2ccccc2OC)cc1	53*	61*	64*	46	2	27	62*	71*
COc1ccc(-c2cc(N)n(S(=O)(=O)c3c(F)c(F)c(F)c(F)c3F)n2)cc1OC	68*	70*	75*	-29	-27	75*	74*	-23
N#C/C(=C\c1ccccc1)C(=O)N(c1ccccn1)C1CCCCC1	49*	71*	58*	29	46	70*	67*	58*
C(=C\c1ccccn1)/c1ccccn1	4	10	-7	4	26	.	.	.
COc1ccc(C(=O)Nc2ccccc2C(=O)N/N=C/c2ccncc2)cc1OC	43*	61*	33	3	8	55*	.	53*
O=C(Cc1cnn(-c2ccccc2)c1)c1ccc(O)c(O)c1O	29	29	11	13	-2	.	.	.
CC(=O)Nc1ccc(/C=C(\C#N)C(=O)NC2CCCCC2)cc1	46*	66*	49*	4	-4	48*	56*	62*
CCO[C@H]1OC(C(=O)N2CCCCCCC2)=C[C@@H](c2coc3ccccc3c2=O)[C@@H]1CCCO	8	16	6	16	-5	.	.	.

Compound activity from PubChem BioAssay.
